# Reference: PubChem BioAssay
# Legend:
# [1] = biological target: Tumor necrosis factor receptor superfamily member 10B (Homo sapiens) (UniProt O14763); assay: caspase-8 TRAIL sensitization, hit retest, confirmation, cell-based, NB7+caspase-8, with/without TRAIL, luminescence panel (AID 651596); conditions: NB7 neuroblastoma + caspase-8, TRAIL sensitization, luminescence viability, with TRAIL, mean of runs, at 10 µM, stronger effect = higher value
# [2] = as above; conditions: NB7 neuroblastoma + caspase-8, without TRAIL, luminescence viability, without TRAIL, mean of runs, at 10 µM
# Sequence of Tumor necrosis factor receptor superfamily member 10B (Homo sapiens) (O14763 whole entry, looked up): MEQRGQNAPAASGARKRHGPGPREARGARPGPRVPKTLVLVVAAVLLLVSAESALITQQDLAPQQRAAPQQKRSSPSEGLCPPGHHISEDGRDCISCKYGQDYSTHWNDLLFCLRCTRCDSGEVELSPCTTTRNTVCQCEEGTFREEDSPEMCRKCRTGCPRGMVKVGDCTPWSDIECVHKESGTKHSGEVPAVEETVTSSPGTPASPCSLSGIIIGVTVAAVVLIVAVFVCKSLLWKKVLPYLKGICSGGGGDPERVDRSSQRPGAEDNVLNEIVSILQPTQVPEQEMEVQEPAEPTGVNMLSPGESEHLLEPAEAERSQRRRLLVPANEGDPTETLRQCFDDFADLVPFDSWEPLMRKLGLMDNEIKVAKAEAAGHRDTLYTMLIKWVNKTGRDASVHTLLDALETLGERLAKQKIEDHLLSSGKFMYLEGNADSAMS
SMILES,activity [1] [%],activity [2] [%]
COc1ccc(C2C(C(=O)N3CCN(c4ccccc4)CC3)c3ccccc3C(=O)N2C)cc1 (stereo unspecified),69.5,66.3
Cc1ccc(Cn2ccsc2=NC(=O)CCl)cc1,99.2,99
Cc1cc(C)c2c(=N)c3ccccc3n(CCCCCCCCn3c4ccccc4c(=N)c4c(C)cc(C)nc43)c2n1,78.3,98.7
O=C(OCn1ncc(Cl)c(Cl)c1=O)c1ccccc1Cl,99.1,99.3
Cc1ccc(-c2nnc(-c3cccc4ccccc34)o2)cc1,58.2,44
Cc1cccc(/C(N)=N/OC(=O)c2ccoc2C)c1,90.8,91.8
Cc1cccc2sc(NNC(=O)c3ccc(S(=O)(=O)N4CCCC(C)C4)cc3)nc12 (stereo unspecified),51.8,42.3
CN(C)CCCn1cnc2c(c1=N)C(c1ccccc1)c1ccc3ccccc3c1O2 (stereo unspecified),88.5,93.6
CCOC(=O)c1sc2nc(-c3cccnc3)ccc2c1N,56,49.2
CCN(CC(=O)N1CCc2ccccc2C1)S(=O)(=O)c1ccc2ccccc2c1,42.7,62.5
CCOc1ccc(N/C=C/C(=O)c2ccccc2)c([N+](=O)[O-])c1,92.7,89.7
O=C(NC(=S)N1CCN(c2ccc(C(F)(F)F)cc2[N+](=O)[O-])CC1)c1cccs1,60.9,62.1
CCOC(=O)C1=CCN(S(=O)(=O)c2ccccc2C)C1c1ccc(Cl)cc1 (stereo unspecified),10.1,-8.28
COc1ccc2cc(CNCCOCCOCCNCc3ccc4cc(OC)ccc4c3)ccc2c1,-7.05,-2.75
Cc1nc(=S)c2c([nH]1)-c1ccccc1CC21CCCCC1,92,76.4
Cc1ccc(-c2nc3cc(N)ccc3o2)cc1,69.2,60
COc1cc2sc3ccc(C#CC4(O)CCCCC4)cc3c(=O)c2cc1OC,71.4,71.4
NC(=S)NN=C1c2cc(OCCN3CCOCC3)ccc2-c2ccc(OCCN3CCOCC3)cc21,99,99.5
Cc1ccc(C(=O)Nc2ncc(Cc3ccccc3)s2)o1,72.1,75
CCCn1c(Nc2nc3ccccc3n2C)nc2ccccc21,38.1,50.4
Cn1c(N)c(C(=O)CCl)c(=O)n(Cc2ccccc2)c1=O,96,77.9
COc1ccc(-c2cc3nc4n(c(=O)c3s2)CCC4)cc1,71.1,70.4
C=C(C)c1cc2c(ccc3ccc(=O)oc32)o1,92.6,91
CCCCCCCCCCCC1N=C(N)NC(CCCO)=C1C(=O)OC (stereo unspecified),16.3,18.3
Cc1cc(C)nc(NC(=O)/C=C/c2ccc3c(c2)OCO3)c1,70.2,75.5
CC(C)[C@@H](CO)NC(=O)c1ccc2c3n(nc2c1)-c1ccccc1CO3,71.1,71.6
O=C(Nc1nc2ccccc2[nH]1)c1ccccc1O,63.1,65.9
O=C(NCCN1C(=O)S/C(=C\c2ccc(Cl)c([N+](=O)[O-])c2)C1=O)C1=COCCO1,63.1,72.9
